Experimental data reported in the supplement of paper PMC9694430.

Legend:
Test in all cases: thermal shift delta Tm vs DMSO control; higher = stronger stabilization (binding)
Conditions in all cases: 12.5 µM; protein concentration 2 µM
LOC_OS01G01410-cb001 = tested on: LOC_OS01G01410-cb001
How it was run: (§1)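 Heating from 25°C to 95°C at 0.05°C/s, fluorescence was recorded for 19.5 μl wells of 2 μM E. coli-expressed, purified rice kinase domain in 100 mM potassium phosphate pH 7.5, 150 mM NaCl, 10% glycerol and 5 × SYPRO Orange with compound in DMSO. Boltzmann fits gave melting temperatures for this differential scanning fluorimetry assay. The shift reported is the mean of three replicates against the DMSO-only protein.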

LOC_OS01G10900-cb004 = tested on: LOC_OS01G10900-cb004
How it was run: as §1

LOC_OS01G13800-cb001 = tested on: LOC_OS01G13800-cb001
How it was run: as §1

LOC_OS01G14860-cb001 = tested on: LOC_OS01G14860-cb001
How it was run: as §1

LOC_OS01G21960-cb002 = tested on: LOC_OS01G21960-cb002
How it was run: as §1

LOC_OS01G48390-cb002 = tested on: LOC_OS01G48390-cb002
How it was run: as §1

LOC_OS01G51400-cb002 = tested on: LOC_OS01G51400-cb002
How it was run: as §1

LOC_OS01G52050-cb004 = tested on: T1, LOC_OS01G52050-cb004
T1 sequence (whole entry): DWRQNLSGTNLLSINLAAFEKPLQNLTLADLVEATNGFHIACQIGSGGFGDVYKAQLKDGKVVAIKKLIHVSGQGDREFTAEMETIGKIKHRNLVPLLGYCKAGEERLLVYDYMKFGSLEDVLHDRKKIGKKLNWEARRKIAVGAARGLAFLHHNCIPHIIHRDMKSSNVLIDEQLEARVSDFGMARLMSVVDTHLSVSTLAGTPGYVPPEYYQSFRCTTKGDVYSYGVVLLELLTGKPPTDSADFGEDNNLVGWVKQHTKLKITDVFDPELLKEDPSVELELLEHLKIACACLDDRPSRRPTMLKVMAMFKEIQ
How it was run: as §1

LOC_OS01G57100-cb003 = tested on: LOC_OS01G57100-cb003
How it was run: as §1

LOC_OS01G60330-cb001 = tested on: LOC_OS01G60330-cb001
How it was run: as §1

LOC_OS01G60700-cb002 = tested on: LOC_OS01G60700-cb002
How it was run: as §1

LOC_OS01G67340-cb003 = tested on: LOC_OS01G67340-cb003
How it was run: as §1

LOC_OS01G70970-cb002 = tested on: LOC_OS01G70970-cb002
How it was run: as §1

LOC_OS02G07810-cb001 = tested on: LOC_OS02G07810-cb001
How it was run: as §1

LOC_OS02G08530-cb003 = tested on: LOC_OS02G08530-cb003
How it was run: as §1

LOC_OS02G17970-cb001 = tested on: LOC_OS02G17970-cb001
How it was run: as §1

LOC_OS01G02750-cb003 = tested on: LOC_OS01G02750-cb003
How it was run: as §1

LOC_OS01G39600-cb002 = tested on: LOC_OS01G39600-cb002
How it was run: as §1

LOC_OS01G63280-cb003 = tested on: LOC_OS01G63280-cb003
How it was run: as §1

LOC_OS02G14120-cb001 = tested on: LOC_OS02G14120-cb001
How it was run: as §1
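Note: purified Escherichia coli-expressed rice kinase domain construct.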

| SMILES | thermal shift delta Tm (LOC_OS01G01410-cb001) [°C] | thermal shift delta Tm (LOC_OS01G10900-cb004) [°C] | thermal shift delta Tm (LOC_OS01G13800-cb001) [°C] | thermal shift delta Tm (LOC_OS01G14860-cb001) [°C] | thermal shift delta Tm (LOC_OS01G21960-cb002) [°C] | thermal shift delta Tm (LOC_OS01G48390-cb002) [°C] | thermal shift delta Tm (LOC_OS01G51400-cb002) [°C] | thermal shift delta Tm (LOC_OS01G52050-cb004) [°C] | thermal shift delta Tm (LOC_OS01G57100-cb003) [°C] | thermal shift delta Tm (LOC_OS01G60330-cb001) [°C] | thermal shift delta Tm (LOC_OS01G60700-cb002) [°C] | thermal shift delta Tm (LOC_OS01G67340-cb003) [°C] | thermal shift delta Tm (LOC_OS01G70970-cb002) [°C] | thermal shift delta Tm (LOC_OS02G07810-cb001) [°C] | thermal shift delta Tm (LOC_OS02G08530-cb003) [°C] | thermal shift delta Tm (LOC_OS02G17970-cb001) [°C] | thermal shift delta Tm (LOC_OS01G02750-cb003) [°C] | thermal shift delta Tm (LOC_OS01G39600-cb002) [°C] | thermal shift delta Tm (LOC_OS01G63280-cb003) [°C] | thermal shift delta Tm (LOC_OS02G14120-cb001) [°C] |
| --- | --- | --- | --- | --- | --- | --- | --- | --- | --- | --- | --- | --- | --- | --- | --- | --- | --- | --- | --- | --- |
| O=c1[nH]nc(Sc2ncc([N+](=O)[O-])s2)n1-c1ccc2c(c1)OCCO2 | 1.48 | 8.23 | 1.65 | 2.21 | 1.25 | 2.84 | -0.65 | -3.66 | 6.97 | 0 | 4.73 | -6.49 | -7.96 | 1.41 | 1.83 | 3.38 |  |  |  |  |
| COc1cc(N2CCC(N3CCN(C)CC3)CC2)ccc1Nc1ncnc(Nc2ccccc2S(=O)(=O)C(C)C)n1 | 0.27 | 0.08 | -0.11 | 0.33 | 0.28 | 0.94 | 0.37 | 0.61 | 1.39 | 0.48 | 0.92 | 0.5 | 0.84 | 0.26 | 1.76 | 0.11 | 1.86 | 0.25 | 0.72 | 3.1 |
| COc1cc(N2CCN(C)CC2)ccc1Nc1ncc2c(n1)N(C)c1ccccc1C(=O)N2 | 0.72 | 1.07 | -0.23 | 0.43 | 0.53 | 0.41 | 0.22 | -0.22 | 0.71 | 0.79 | 1.11 | 0.39 | 0.32 | 0.41 | 0.62 | 0.53 | 1.11 | 0.75 | 0.14 | 2.52 |
| COC(=O)[C@]12CCC(C)(C)C[C@H]1[C@H]1C(=O)C=C3[C@@]4(C)C=C(C#N)C(=O)C(C)(C)[C@@H]4CC[C@@]3(C)[C@]1(C)CC2 [Bardoxolone Methyl] | -2.64 | -14.8 | -0.32 | -4.11 | -0.25 | -0.51 | -7.84 | -10.5 |  | -0.58 |  | -5.05 | -11 | 0.28 | -2.07 | -0.5 | 0 |  | -6.77 | -4.67 |
| FC(F)(F)c1ccc(Nc2nc3ccc(Oc4ccnc(-c5ncc(C(F)(F)F)[nH]5)c4)cc3[nH]2)cc1 [Raf265 derivative] | 2.22 | 2.77 | 3.55 | 4.58 | 3.8 | 4.75 |  | 8.78 | 1.09 | 1.86 | -0.31 | 0.26 | 1.67 | 2.01 | 0.35 | 2.16 | 8.8 | 6.13 |  | 0.25 |
| O=C(Nc1cc(C(F)(F)F)cc(C(F)(F)F)c1)c1cc(Cl)ccc1O | 1.21 | 0.29 | 1.37 | 1.05 | 1.13 | 1.1 | 0.99 | 1.75 | 1.44 | 1.34 | 2.1 | 0.01 | 0.57 | 2.75 | 1.42 | 2.43 | 2.23 | 3.34 | 1.28 | 0.39 |
| Cn1sc(=O)n(Cc2ccccc2)c1=O | -9.79 |  | 0.24 | -0.11 | 1.01 | 0.64 | 0.21 | -0.28 | 3.29 | -0.15 | 2.66 | -1.31 |  | 2.24 | -1.23 | 1.81 | -0.38 | 0.5 | 1.02 | -0.52 |
